In PubChem BioAssay (NCI):
Compounds without any hit were thinned out: in the full panel of roughly 83,000, 20% have a hit.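 Compound tested at a single concentration for 48 hours in 96-well plates; a percent growth value below 10 was scored as active.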 A number with no mark means an inactive call. Calls of active or inactive are those of the source.

Tests used:
Test in all cases: NCI-60 one-dose screen, 48 h (100 = growth as untreated, 0 = no growth, -100 = all killed)
Conditions in all cases: 10 µM unless noted
DU-145 prostate = test system: DU-145 prostate
K-562 leukemia = test system: K-562 leukemia
MALME-3M melanoma = test system: MALME-3M melanoma
MDA-MB-231 breast = test system: MDA-MB-231 breast
RXF 393 renal = test system: RXF 393 renal
SF-268 CNS = test system: SF-268 CNS
SF-295 CNS = test system: SF-295 CNS
SF-539 CNS = test system: SF-539 CNS
UACC-257 melanoma = test system: UACC-257 melanoma
M14 melanoma = test system: M14 melanoma

Structure (SMILES) | growth (DU-145 prostate) | growth (K-562 leukemia) | growth (MALME-3M melanoma) | growth (MDA-MB-231 breast) | growth (RXF 393 renal) | growth (SF-268 CNS) | growth (SF-295 CNS) | growth (SF-539 CNS) | growth (UACC-257 melanoma) | growth (M14 melanoma)
C/C(=C\CCc1ccoc1)CC/C=C(\C)CCCN1CCOCC1 | 73.9% | 20.6% | 55.8% | 43.7% | 50.1% | 72.6% | 67.8% | 78.2% | 53.4% | 
CCCCCN(CCCCC)CCCNc1c2c(nc3ccc(Cl)cc13)CCCC2 | 66.6% | 14.2% | 35.5% | 18.5% | 57.1% | 76.1% | 37.8% | 47% | 13.2% | 
O=C(CNc1ccc2c(c1)C(=O)c1ccccc1C2=O)Nc1ccc2c(c1)C(=O)c1ccccc1C2=O | -100% (active) | -30.2% (active) | -81.2% (active) | -27.7% (active) | -89.4% (active) | -94.6% (active) | -89.4% (active) | -69.3% (active) | -90.3% (active) | 
O=C1C(=O)/C(=C/c2ccccc2)CCCCCC/C1=C/c1ccccc1 | 64.6% | 4.05% (active) | 90.9% | 96.2% | -11.6% (active) | 60.6% | 76.5% | 103% | 75.3% | 
COc1ccc(-c2nc3sc4c(c3c(=O)[nH]2)CCCCCC4)cc1 | 66.6% | 17.8% | 8.18% (active) | 52.6% | 28.4% | 48.6% | 43.6% | 65.1% | 64% | 
Cc1cc(C)nc(NS(=O)(=O)c2ccc(Nc3nc4nc(SCc5ccccc5)nc(-c5ccc(O)cc5)c4c(=O)[nH]3)cc2)n1 | 136% | 84.2% | 67.7% | 93.8% | 78.6% | 84% | 83.3% | 98.9% | 113% | 
Cc1ccc2c(c1)C(=O)/C(=C\Nc1ccc(C(N)=O)cc1)C(O)O2 (stereo not given) | 107% | 97.7% | 86.7% | 83.1% | 111% | 82.8% | 94% | 99.8% | 118% | 
O=CN1N=C(c2ccc(Nc3ccnc4cc(Cl)ccc34)cc2)CC1c1ccc(Cl)cc1 (stereo not given) | 10% | 9.53% (active) | 34.5% | 31.2% | 17.5% | 34.9% | -1.08% (active) | -0.113% (active) | 77.7% | 
CC(NC(N)=S)c1ccccc1 (stereo not given) | 115% | 94.6% | 105% | 91.9% | 98% | 106% | 101% | 96.1% |  | 
CCOC(=O)c1cc2oc(/C=C/c3cc(=O)c4cc(Cl)ccc4o3)cc2[nH]1 | 65.4% | 88.9% | -14.5% (active) | 78.9% | 58% | 73% | 109% | 70% | 101% | 
O=C(Nc1ccccc1OC(=O)c1ccccc1)c1ccccc1 | 112% | 25.2% | 93.9% | 56.1% | 121% | 47.3% | 109% | 95.7% | 63.8% | 
Cc1cc(C(=O)Nc2ccc3cc(CN4CCOCC4)ccc3n2)c(C)n1-c1ccccc1 | 70.2% | 27% | 11.4% | 70.9% | 96.3% | 77% | 11.7% | 59.1% | -12.7% (active) | 
CCCCCCC(CC#N)(CCC)CCCC (stereo not given) | 121% | 106% | 100% | 106% | 106% | 115% | 39.5% | 85.3% | 104% | 
O=CNc1ccc2c(c1)Cc1cc([N+](=O)[O-])ccc1-2 | 0.835% (active) | 21.3% | 11.4% | 34.4% | -14.6% (active) | 42% | 16.3% | 27.9% | 59.3% | -15.7% (active)
COc1cc(Cl)cc(-c2nn(-c3cccc(NC(=O)c4cc(C(F)(F)F)cc(C(F)(F)F)c4)c3)cc2-c2ccncc2)c1 | 78.2% | 38% | 104% | 56.7% | 67.7% | 89.2% | 42.1% | 80% | 79.3% | 67.3%
O=C1NCCc2c1noc2-c1ccccc1 | 104% | 108% | 108% | 122% | 105% | 93.7% | 97.8% | 94.7% | 101% | 101%
CO[C@H]1/C=C/O[C@@]2(C)Oc3c(C)c(O)c4c(O)c(c(/C=N/N5C(C)CN(Cc6ccc(C#N)cc6)CC5C)c(O)c4c3C2=O)NC(=O)/C(C)=C\C=C\[C@H](C)[C@H](O)[C@@H](C)[C@@H](O)[C@@H](C)[C@H](OC(C)=O)[C@@H]1C (stereo not given in full) | 45.3% | 16.3% | 8.74% (active) | 90.3% | 43.7% | 35% | 0.574% (active) | 16% | 45.1% | 36.8%
O[N+]1=CC=CCC1=S.On1ccccc1=S.[Zn] | -90.1% (active) | -17.7% (active) | -54.9% (active) | -81.4% (active) | -84.9% (active) | -46.6% (active) | -81.5% (active) | -64.8% (active) | -88.8% (active) | -74.2% (active)
CCN1CCN(c2nc(NNC(=O)Cc3ccccc3)nc(N3CCN(C(c4ccccc4)c4ccccc4)CC3)n2)CC1 | 63.5% | 2.28% (active) | 77% | 82.7% | 66.6% | 82% | 68.3% | 86.8% | -51.5% (active) | -68.2% (active)
C[C@@H]1[C@H]2[C@H](C=C3[C@@H]4CC[C@H]5Cc6nc7c(nc6C[C@]5(C)[C@H]4C[C@@H](O)[C@@]32C)C[C@@H]2CC[C@H]3C4=C[C@@H]5O[C@@]6(CC[C@](C)(CO)O6)[C@@H](C)[C@@]5(O)[C@@]4(C)[C@H](O)C[C@@H]3[C@@]2(C)C7)O[C@]12CCC(C)(C)O2 | 45.2% | -7.07% (active) | 38.8% | -0.32% (active) | -44.4% (active) | 31.2% | -63.4% (active) | 3.28% (active) | 26.6% | 8.26% (active)
Oc1c(Cl)cc(Oc2cc(Cl)c(O)c(CN3CCOCC3)c2)cc1CN1CCOCC1 | 101% | 81.4% | 105% | 96.6% | 104% | 87.9% | 99.4% | 98.2% | 86.4% | 105%
CCOC(=O)OCC(=O)[C@@]1(O)CC[C@H]2[C@@H]3CCC4=CC(=O)CC[C@]4(C)[C@H]3[C@@H](O)C[C@@]21C | 101% | 111% | 75.7% | 98.2% | 127% | 94% | 129% | 91.3% | 93.4% | 90.7%
N#Cc1c(-c2ccc(F)cc2)n2c(nc1=O)SC(=O)C2=O | 124% | 108% | 90.8% | 114% | 96.5% | 93.4% | 103% | 115% | 85.8% | 105%
O=C(CC1Sc2ccccc2NC1=O)NNc1cccc(Cl)c1Cl (stereo not given) | 108% | 89.1% | 54.6% | 83.5% | 97.6% | 91.4% | 92.4% | 67.3% | 99.1% | 112%
COc1ccc(C2=NN(C(C)=O)C(c3c(C)nn(-c4ccccc4)c3N3CCOCC3)C2)cc1 (stereo not given) | 107% | 99% | 106% | 98.1% | 98.7% | 95% | 93.9% | 93.7% | 86.3% | 94.8%
COc1cnc2c(c1)C(=O)c1c-2n(CCCN2CCNCC2)c(=O)c2cc(F)ccc12 | -0.602% (active) | -65.9% (active) | -60.7% (active) | 9.36% (active) | -36% (active) | 6.43% (active) | 0.838% (active) | -64.2% (active) | 10.8% | 
COc1ccc(OC)c(CCn2cncc2-c2c[nH]c3cc(Br)ccc23)c1 | 63.3% | 7.3% (active) | 37.7% | 48.7% | 51.9% | 45.6% | 18.4% | 56.3% | 29.9% | 26.4%
Nc1nc2c(c(=O)[nH]1)C1(C(=O)Nc3ccccc31)c1c(nc(N)[nH]c1=O)N2 | 108% | 115% | 99.9% | 98.7% | 96.6% | 104% | 101% | 106% | 110% | 99.3%
